# Rows were chosen to be rich in hits. Some 19% of all compounds tested hit in one or more screens of this group.
# DT40 TDP1 CPT – growth inhibition of DT40 Tdp1-/-;hTDP1 cells with camptothecin (screen for TDP1 inhibitors); chicken DT40 Tdp1-/-;hTDP1 cells + 20 nM CPT, ATP luminescence, 48 h; Potency, µM (highest dose often 46.2 µM), for the others: at the highest dose activity change, negative = growth inhibition, usual class: inhibitors; actives 12% (n = 420,000); also: potency is read from the fitted curve at half-maximal effect; nearly all actives have a fitted effect of over 55% in size
#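 Chicken DT40 Tdp1-/- cells stably complemented with human TDP1 were seeded at 400 cells/well in medium containing 20 nM camptothecin, exposed to pin-transferred compounds, and grown at 37 °C for at least 48 hr. Viability was read as ATP luminescence.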
# DT40 TDP1 no CPT – qHTS for Inhibitors of human tyrosyl-DNA phosphodiesterase 1 (TDP1): qHTS in cells in absence of CPT; AID 686978, 2013; actives 15% (n = 420,000); Potency, µM (highest dose often 46.2 µM), for inactives: at the top dose activity change, negative = growth inhibition, most hits filed as inhibitors; DT40 Tdp1-/- hTDP1 cells, no CPT, ATP luminescence, 48 h; also: potency is read from the fitted curve at half-maximal effect; nearly all actives have a fitted effect of over 55% in size
#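 DT40 Tdp1-/-;hTDP1 cells, no CPT (DMSO vehicle only), 400 cells/well; compounds pin-transferred; ≥48 hr, 37 °C; CellTiter-Glo 30 min RT dark, luminescence read.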
# HT1080-NT tox – kills 2HG-producing HT-1080-NT fibrosarcoma cells | HT-1080-NT fibrosarcoma viability, CellTiter-Glo ATP luminescence, 48 h | Potency, µM (titrated, usually from 46.1 µM), for the others: at the highest dose activity, negative = less viability, usual class: cytotoxic | actives 1.6% (n = 360,000) | AID 686970;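 also: NT is the 2HG producing partner of a matched IDH1 knockdown line; potency is read from the fitted curve at half-maximal effect; 0% = DMSO-treated cells and -100% = media-only wells without cells; nearly all actives have a fitted effect of over 55% in size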
#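 Luminescent CellTiter-Glo readout after 48 hours of compound exposure at 37 degrees C defined viability of HT-1080-NT cells. Activity was normalized to DMSO wells and cell-free media wells; concentration-response curves were fitted and assigned curve classes.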
# HT1080 IDH1KD tx – kills HT-1080 cells with IDH1 knockdown; HT-1080 IDH1 knockdown viability, ATP luminescence, 48 h; actives 2% (n = 360,000); Potency, µM (series often up to 46.1 µM), without a hit: at the highest dose activity, negative = toxicity, hits mostly cytotoxic;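 also: potency is read from the fitted curve at half-maximal effect; 0% = DMSO wells and -100% = cell-free medium wells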
#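 IDH1KD HT-1080 cells, 750/well, RPMI + 5% FBS; compound pinned after 2 h settling; 48 h, 37 °C; CellTiter-Glo luminescence; % activity normalised to DMSO and no-cell wells; curves fitted, classed by r2 and efficacy.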
# IL1B secr inh – blocks inflammasome-driven IL-1 beta release. THP-1 LPS/ATP IL-1B secretion, AlphaLISA, 16 h; hits give low values. activity change, % at 57.5 µM. actives 4.7% (n = 360,000). AID 743279; in the data active = activity change below about -50%; inconclusive = mostly about -30% to -49%
#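 Secreted IL-1B measured by AlphaLISA bead assay after 16 h compound exposure of THP-1 cells; compounds (final up to 57.5 uM) added 1 h before LPS (250 ng/mL) and ATP (1.25 mM) stimulation; lower signal means less secretion.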
# Starred values were filed as active, the others as inactive; i = inactive; ? = inconclusive; / = no result shown. Unless noted, calls follow the shape of the dose curve; as a rule, active = well fitted curve in the direction sought with a large enough effect; inconclusive = small, poorly fitted or top-dose-only effect, or another doubt; inactive = no such curve, though single readings can be large; an effect the other way counts as inactive or inconclusive. Unless noted, % is scaled to controls: 0 for no effect and ±100 for the full control effect.
SMILES,DT40 TDP1 CPT,DT40 TDP1 no CPT,HT1080-NT tox,HT1080 IDH1KD tx,IL1B secr inh
CN(C)c1ccc(-c2cccc3nccn23)cc1,?,15µM*,-25%,?,31
CCOc1ccc(CNC(=O)Cn2nc(C)c3sc4ccccc4c3c2=O)cc1,1%,0%,/,/,/
Cc1ccc(C2(C)NC(=O)N(CC(=O)Nc3ccccc3N3CCCC3)C2=O)cc1 (stereo unspecified),-7%,?,-7%,-16%,-8
Nc1c(C(=O)NCc2ccc3c(c2)OCO3)nnn1Cc1ccc(Br)cc1,9%,-8%,-18%,?,13
Cc1nc2ccc(NS(=O)(=O)c3c(F)cc(F)cc3Br)cc2s1,?,6.5µM*,0%,-21%,27
CN(C)S(=O)(=O)Nc1cc(Cl)cc(Cl)c1,18µM*,?,1%,16%,44
Cc1cc(C(=O)Nc2ccc(OCc3ccccc3)cc2)c(C)o1,?,?,?,?,-60*
CCc1cccc2c(-c3csc(=NC)n3C)c[nH]c12,?,?,-28%,-18%,-73*
Cc1cc(F)ccc1NC(=O)C1CCC(CNS(=O)(=O)c2ccc3c(c2)CCCC(=O)N3)CC1 (stereo unspecified),?,-28%,/,/,/
Cc1ccc(CNC(=O)c2cccc(Nc3nc4ccccc4n4nnnc34)c2)cc1,21µM*,10µM*,/,/,/
COc1ccc(NC2CCCN(C(=O)c3cccnc3)C2)cc1 (stereo unspecified),2%,-25%,4%,-3%,6
COc1ccc2[nH]cc(CCNc3ccnc(-c4cccnc4)n3)c2c1,21µM*,?,/,/,/
CCc1nc2c(OCC(=O)c3ccc(Cl)cc3Cl)cccn2c1N(C)C(=O)COc1ccccc1,?,?,?,?,-25
COc1ccccc1CNC(=O)c1cc2cccc3c2n1CCS3,18µM*,?,/,/,/
COc1ccc(-c2c(C#Cc3ccsc3)c3cc(-c4cccc5[nH]ccc45)ccc3n2C)cc1,?,18µM*,-5%,6%,-15
Cc1c(C(=O)Nc2ccc(C(C)C)cc2)sc2nc3n(c(=O)c12)CCC3,16µM*,21µM*,/,/,/
CC1CCC(NC(=O)c2cccc(S(=O)(=O)NCc3ccccc3)c2)CC1 (stereo unspecified),-27%,?,-2%,-9%,-16
CCCCOc1ccccc1NC(=O)Cn1c(-c2cncs2)nc2ccccc21,23µM*,?,/,/,/
CC1CCN(S(=O)(=O)N2CCC(C(=O)NCc3ccc(F)cc3Cl)CC2)CC1,-24%,?,-10%,0%,-24
CCOc1ccc(Nc2nc3ccccc3n3cnnc23)cc1,?,23µM*,-2%,2%,0
Cc1cc(S(=O)(=O)N2CCC3(CC2)OCCO3)c(C)cc1Cl,?,-13%,-3%,6%,i
Cn1cc(C(N)=O)c2ccccc21,18%,19%,0%,-2%,-4
COc1ccc(-c2nc(S(=O)(=O)c3ccc(C)cc3)c(NCc3ccccc3)o2)cc1,?,16µM*,/,/,/
CCOc1c(CNCCCSc2nc(C)cc(C)n2)cccc1OC,21µM*,?,?,-19%,7
O=C(CN(C(=O)Cn1nnc(-c2ccc(F)cc2)n1)c1cccc(F)c1)NC1CCCC1,-27%,-27%,-14%,0%,-14
SMILES,DT40 TDP1 CPT,DT40 TDP1 no CPT,HT1080-NT tox,HT1080 IDH1KD tx,IL1B secr inh
COc1cccc(-c2cccc(-c3nc(C(=O)NCc4ccc5c(c4)OCO5)cc4c3[C@H](CCO)N(S(=O)C(C)(C)C)C4)c2)c1 (stereo partly specified),?,?,?,?,-23
NCCC(=O)N[C@@H](Cc1cnc[nH]1)C(=O)O,11%,-6%,/,/,/
CC1(c2ccccc2)O[C@@H]2C[C@H]3[C@@H]4CCC5=CC(=O)C=C[C@]5(C)[C@@]4(F)[C@@H](O)C[C@]3(C)[C@]2(C(=O)CO)O1 (stereo partly specified),?,?,?,0%,-67*
COC(=O)c1nnn(-c2ccc(Br)cc2)c1C(=O)OC,-4%,-7%,/,/,/
CN1CC[C@@H]2C(=O)N3CCc4ccc(Br)cc4[C@@H]3C[C@@H]21,-3%,-7%,1%,-3%,-10
CC(C)C(=O)Nc1ccccc1OCc1cc(=O)n2ccccc2n1,-1%,-15%,/,/,/
CC(C)C[C@@H](CN)NC(=O)c1nc[nH]c1C(=O)N[C@@H](CC(C)C)C(=O)CNC[C@H](C)NC(=O)c1nc[nH]c1C(=O)N[C@@H](CC(=O)O)C(=O)O,-12%,-5%,3%,7%,5
Cc1ccc(OCC(=O)Nc2ccc3nc(SCC(=O)N4CCc5ccccc54)sc3c2)cc1,3%,4%,/,/,/
Cc1ccc(S(=O)(=O)NC(=O)Nc2ccc(Cl)cn2)cc1,5%,-5%,7%,2%,-9
CCCCCCn1c(N2CCCC2)nc2c1c(=O)n(C)c(=O)n2C,?,18µM*,-8%,-11%,-3
CC(=O)OC[C@H]1O[C@@H](n2ncc(=O)[nH]c2=O)[C@H](OC(C)=O)[C@@H]1OC(C)=O,?,11µM*,-8%,?,92
CN(Cc1ccccc1)C(c1cc2ccccc2o1)c1nnnn1C(C)(C)C (stereo unspecified),?,18µM*,-18%,-19%,-8
C1CCCC(NC2=NCCO2)CCC1,11%,18%,9%,10%,20
CC(OC(=O)c1ccccc1O)C(=O)Nc1cccc(Cl)c1 (stereo unspecified),-2%,13µM*,-2%,-9%,1
COc1ccc(C2c3c(oc4ccccc4c3=O)C(=O)N2CCCN2CCOCC2)cc1 (stereo unspecified),?,23µM*,3%,5%,7
Cc1noc(C)c1S(=O)(=O)Nc1ccccc1Oc1ccccc1,-3%,?,-2%,-6%,-4
COc1ccc(OC)c(NC(=O)c2ccc(-c3nc(CSc4ccccc4)c(C)o3)cc2)c1,21µM*,21µM*,/,/,/
COc1ccc(CN2CCN(Cc3ccccc3F)CC2)cc1OC,-12%,?,0%,0%,28
CCCCOc1ccc(C(C)NC(=O)c2cccc(Nc3nc4ccccc4n4nnnc34)c2)cc1 (stereo unspecified),5.2µM*,5.8µM*,/,/,/
O=C(COc1ccc(S(=O)(=O)N2CCCC2)cc1)N1CCCCC1,-24%,-16%,0%,2%,-4
CCOCc1c(C(=O)OCC(=O)Nc2ccc(C)c(S(=O)(=O)N(C)C)c2)oc2ccccc12,?,21µM*,-1%,1%,3
Nc1c(C(=O)NCc2ccco2)c2nc3ccccc3nc2n1CCc1ccccc1,?,?,?,0%,-57*
CCS(=O)(=O)Nc1ccc(C(=O)CC2(O)C(=O)Nc3ccc(Br)cc32)cc1 (stereo unspecified),21µM*,6.5µM*,1%,-3%,32
